Laboratory results from PubChem BioAssay (Tox21).
Records with an inconclusive call do not appear. A number with no mark means an inactive call. Activity calls are given as the source filed them. Calls follow the shape of the dose curve; as a rule, active = well fitted inhibition curve with a large enough effect in the repeat runs; inconclusive = weak or mixed curves; inactive = no such curve, though single readings can be large or run the other way.

Biological target: Cytochrome P450 2C19 (Homo sapiens) (UniProt P33261)
Sequence (P33261 whole entry, looked up): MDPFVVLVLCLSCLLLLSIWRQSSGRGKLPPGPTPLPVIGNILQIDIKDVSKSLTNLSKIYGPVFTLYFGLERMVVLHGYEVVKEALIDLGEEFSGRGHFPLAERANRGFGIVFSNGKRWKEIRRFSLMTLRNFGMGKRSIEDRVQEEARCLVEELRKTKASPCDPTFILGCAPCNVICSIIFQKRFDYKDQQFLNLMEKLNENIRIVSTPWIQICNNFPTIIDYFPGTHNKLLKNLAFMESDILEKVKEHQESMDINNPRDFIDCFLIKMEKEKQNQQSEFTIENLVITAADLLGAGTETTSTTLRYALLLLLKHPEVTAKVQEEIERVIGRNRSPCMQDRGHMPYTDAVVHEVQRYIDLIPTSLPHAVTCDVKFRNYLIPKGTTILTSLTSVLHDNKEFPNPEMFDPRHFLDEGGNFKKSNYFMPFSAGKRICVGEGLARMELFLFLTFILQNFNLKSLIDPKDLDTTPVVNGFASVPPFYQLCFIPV
Experiment: Cytochrome P450 Family 2 Subfamily C Member 19 (CYP2C19) small molecule antagonists: luciferase reporter qHTS assay (AID 1671197); also: nearly all actives have a fitted effect of over 65% in size
Conditions: P450-Glo CYP2C19 enzyme, luciferin luminescence, 1 h; series mostly up to 115 µM
Method in brief: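 P450-Glo CYP2C19 screening system; proluciferin substrate; DMSO compound stocks; 10 min RT preincubation; NADPH regeneration, 1 h at 37C; luciferin detection reagent, 20 min RT; luminescence as RLU.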
% is scaled to controls: 0 for no effect and ±100 for the full control effect; potency is read from the fitted curve at half-maximal effect.

| SMILES | Potency |
| --- | --- |
| CCCCOC(=O)C(C)Oc1ccc(Oc2ccc(C(F)(F)F)cn2)cc1 (stereo unspecified) | 50.2 µM (active) |
| Nc1ccc(-c2ccc(F)cc2)cc1 | 8.94 µM (active) |
| CC(C)NC(=O)c1ccccc1N | inactive |
| CCCCOC(=O)CC#N | 7.44 µM (active) |
| C=CCCC | inactive |
| CCOc1ccccc1O | inactive |
| CC(C)(O)C(=O)O | inactive |
| O=C(N[C@@H](Cc1ccccc1)[C@@H](O)C(=O)N1C[C@@H](O)[C@@H](O)C1)c1cc2cc(Cl)ccc2[nH]1 | 39.9 µM (active) |
| CCCCCCCCC(=O)OCC(C)OC(=O)CCCCCCCC (stereo unspecified) | 83.4 µM (active) |
| CCc1ccc2c(c1)C(=O)c1ccccc1C2=O | 11.2 µM (active) |
| CCOc1ccc(NC(C)=O)cc1N | 36.1 µM (active) |
| Cc1cc(N)n(-c2ccccc2)n1 | 28.3 µM (active) |
| OCC(O)c1ccccc1 (stereo unspecified) | inactive |
| Nc1nc(Cl)nc2c1ncn2[C@H]1C[C@H](O)[C@@H](CO)O1 | inactive |
| C[C@H](N)C(=O)N[C@@H](C)C(=O)NC1[C@H]2CN(c3nc4c(cc3F)c(=O)c(C(=O)O)cn4-c3ccc(F)cc3F)C[C@@H]12 (stereo partly specified) | inactive |
| Cc1c(Cl)cccc1Nc1ccccc1C(=O)O | inactive |
| O=[N+]([O-])c1ccc(Cl)cc1Cl | inactive |
| S=c1[nH][nH]c(=S)s1 | 22.4 µM (active) |
| CC/C=C\CCO | inactive |

Biological target: Cytochrome P450 2C9 (Homo sapiens) (UniProt P11712)
Sequence (P11712 whole entry, looked up): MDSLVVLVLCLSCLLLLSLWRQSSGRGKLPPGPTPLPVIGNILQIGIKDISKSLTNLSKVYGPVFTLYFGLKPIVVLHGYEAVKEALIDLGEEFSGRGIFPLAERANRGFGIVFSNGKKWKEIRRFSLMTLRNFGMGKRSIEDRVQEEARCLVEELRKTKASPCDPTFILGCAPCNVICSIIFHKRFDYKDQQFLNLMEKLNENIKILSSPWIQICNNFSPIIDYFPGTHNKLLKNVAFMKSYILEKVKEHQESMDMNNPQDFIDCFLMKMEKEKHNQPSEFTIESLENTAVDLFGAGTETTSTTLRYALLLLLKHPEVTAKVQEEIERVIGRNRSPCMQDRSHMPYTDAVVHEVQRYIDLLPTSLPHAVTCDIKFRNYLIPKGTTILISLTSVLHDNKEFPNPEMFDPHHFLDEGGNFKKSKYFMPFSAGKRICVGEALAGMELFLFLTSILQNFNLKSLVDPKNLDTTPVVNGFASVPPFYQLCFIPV
Experiment: Cytochrome P450 Family 2 Subfamily C Member 9 (CYP2C9) small molecule antagonists: luciferase reporter qHTS assay (AID 1671198); also: nearly all actives have a fitted effect of over 50% in size
Conditions: P450-Glo CYP2C9 enzyme assay, luciferin luminescence; series mostly up to 115 µM
Method in brief: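 P450-Glo proluciferin substrate with CYP2C9 enzyme; 10 min RT preincubation, then NADPH regeneration 1 h at 37C; luciferin detection reagent 20 min RT, luminescence in relative luminescence units.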

| SMILES | Potency | activity change, negative = inhibition |
| --- | --- | --- |
| O=c1c2ccccc2oc2ccccc12 | 39.9 µM (active) |  |
| O=S(=O)(O)c1cc(Cl)c(Cl)cc1Cl | 31.7 µM (active) |  |
| O=C(O)c1cc(C(=O)O)cc([N+](=O)[O-])c1 | inactive |  |
| COc1ccc(/C=C/S(=O)(=O)NC(=O)c2ccc(C)cc2Cl)cc1 | 17.8 µM (active) |  |
| C[C@@H](O)[C@H]1C(=O)N2C(C(=O)O)=C(S[C@@H]3CN[C@H](CNS(N)(=O)=O)C3)[C@H](C)[C@H]12 | 15.5 µM (active) |  |
| COC(=O)Cc1cccc2ccccc12 | inactive |  |
| CCCC1CCCC(=O)O1 (stereo unspecified) | 39.9 µM (active) |  |
| C[C@H]1C[C@H]2[C@@H]3CCC4=CC(=O)C=C[C@]4(C)[C@@]3(F)[C@@H](O)C[C@]2(C)[C@@]1(O)C(=O)COP(=O)(O)O | inactive |  |
| O=C(O)c1c2ccccc2cc2ccccc12 | 31.6 µM (active) |  |
| CCC(C)C1N=C(C)C(C)S1 (stereo unspecified) | 39.9 µM (active) |  |
| CC1=C(C)C(=O)C(C(CCCCCC(=O)O)c2ccccc2)=C(C)C1=O (stereo unspecified) | 17.4 µM (active) |  |
| FC(F)(Cl)C(F)(Cl)Cl | inactive |  |
| CCOC(OCC)OCC | inactive |  |
| O=C(Nc1ccccc1)c1cc([N+](=O)[O-])ccc1Cl | 31.7 µM (active) |  |
| COC=O |  | -23.5% [at 10.5 µM] |
| C1=COCCC1 | inactive |  |

| SMILES | Potency | activity change, negative = inhibition |
| --- | --- | --- |
| CCCCOC(=O)C(C)Oc1ccc(Oc2ccc(C(F)(F)F)cn2)cc1 (stereo unspecified) | 22.4 µM (active) |  |
| Nc1ccc(-c2ccc(F)cc2)cc1 | 14.2 µM (active) |  |
| CC(C)NC(=O)c1ccccc1N | inactive |  |
| CCCCOC(=O)CC#N | 7.44 µM (active) |  |
| C=CCCC | inactive |  |
| CCOc1ccccc1O | inactive |  |
| CC(C)(O)C(=O)O | inactive |  |
| O=C(N[C@@H](Cc1ccccc1)[C@@H](O)C(=O)N1C[C@@H](O)[C@@H](O)C1)c1cc2cc(Cl)ccc2[nH]1 | 35.6 µM (active) |  |
| CCCCCCCCC(=O)OCC(C)OC(=O)CCCCCCCC (stereo unspecified) | 59.1 µM (active) |  |
| CCc1ccc2c(c1)C(=O)c1ccccc1C2=O | 10 µM (active) |  |
| OCC(O)c1ccccc1 (stereo unspecified) | inactive |  |
| C[C@H](N)C(=O)N[C@@H](C)C(=O)NC1[C@H]2CN(c3nc4c(cc3F)c(=O)c(C(=O)O)cn4-c3ccc(F)cc3F)C[C@@H]12 (stereo partly specified) | inactive |  |
| Cc1c(Cl)cccc1Nc1ccccc1C(=O)O | 17.4 µM (active) |  |
| O=[N+]([O-])c1ccc(Cl)cc1Cl | inactive |  |
| S=c1[nH][nH]c(=S)s1 | 20 µM (active) |  |

Biological target: Cytochrome P450 1A2 (Homo sapiens) (UniProt P05177)
Sequence (P05177 whole entry, looked up): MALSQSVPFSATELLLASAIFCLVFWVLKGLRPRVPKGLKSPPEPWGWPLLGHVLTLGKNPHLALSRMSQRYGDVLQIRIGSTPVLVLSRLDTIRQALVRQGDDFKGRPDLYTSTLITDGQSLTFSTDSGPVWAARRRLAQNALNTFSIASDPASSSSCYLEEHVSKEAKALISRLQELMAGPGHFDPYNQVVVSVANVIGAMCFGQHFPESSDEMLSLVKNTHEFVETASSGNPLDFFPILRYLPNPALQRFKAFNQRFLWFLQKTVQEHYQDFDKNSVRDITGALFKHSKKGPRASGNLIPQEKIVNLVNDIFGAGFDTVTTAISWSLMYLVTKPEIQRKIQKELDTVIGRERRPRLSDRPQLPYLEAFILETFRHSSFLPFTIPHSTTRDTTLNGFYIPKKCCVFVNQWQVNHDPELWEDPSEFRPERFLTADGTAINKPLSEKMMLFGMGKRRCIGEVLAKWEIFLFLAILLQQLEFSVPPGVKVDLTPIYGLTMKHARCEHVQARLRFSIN
Experiment: Cytochrome P450 Family 1 Subfamily A Member 2 (CYP1A2) small molecule antagonists: luciferase reporter qHTS assay (AID 1671199); also: nearly all actives have a fitted effect of over 50% in size
Conditions: P450-Glo CYP1A2 enzyme, luciferin luminescence, 1 h; series mostly up to 115 µM
Method in brief: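 CYP1A2 turnover of a luminogenic substrate was quantified after 1 h with NADPH regeneration at room temperature. Furafylline served as positive control.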

| SMILES | Potency | activity change, negative = inhibition |
| --- | --- | --- |
| O=c1c2ccccc2oc2ccccc12 | 0.564 µM (active) |  |
| COc1ccc(/C=C/S(=O)(=O)NC(=O)c2ccc(C)cc2Cl)cc1 | inactive |  |
| COC(=O)Cc1cccc2ccccc12 | 20 µM (active) |  |
| CCCC1CCCC(=O)O1 (stereo unspecified) | inactive |  |
| CCC1=C(C)CN(C(=O)NCCc2ccc(S(=O)(=O)NC(=O)NC3CCC(C)CC3)cc2)C1=O (stereo unspecified) | inactive |  |
| C[C@H]1C[C@H]2[C@@H]3CCC4=CC(=O)C=C[C@]4(C)[C@@]3(F)[C@@H](O)C[C@]2(C)[C@@]1(O)C(=O)COP(=O)(O)O | inactive |  |
| O=C(O)c1c2ccccc2cc2ccccc12 | 10 µM (active) |  |
| O=c1[nH]nc(-c2ccc([N+](=O)[O-])o2)o1 | 31.7 µM (active) |  |
| CC1=C(C)C(=O)C(C(CCCCCC(=O)O)c2ccccc2)=C(C)C1=O (stereo unspecified) | inactive |  |
| CCOCCn1c(N2CCCN(C)CC2)nc2ccccc21 | inactive |  |
| CCCCCCCCNC | inactive |  |
| O=C(Nc1ccccc1)c1cc([N+](=O)[O-])ccc1Cl | 7.96 µM (active) |  |
| COC=O |  | -7.2% [at 10.5 µM] |
| C1=COCCC1 | inactive |  |
| CCCCOC(=O)C(C)Oc1ccc(Oc2ccc(C(F)(F)F)cn2)cc1 (stereo unspecified) | 22.4 µM (active) |  |
| Nc1ccc(-c2ccc(F)cc2)cc1 | 0.502 µM (active) |  |
| CCCCOC(=O)CC#N | 7.44 µM (active) |  |
| C=CCCC | inactive |  |
| CCOc1ccccc1O | inactive |  |
| O=C(N[C@@H](Cc1ccccc1)[C@@H](O)C(=O)N1C[C@@H](O)[C@@H](O)C1)c1cc2cc(Cl)ccc2[nH]1 | 28.3 µM (active) |  |
| CCc1ccc2c(c1)C(=O)c1ccccc1C2=O | 2.24 µM (active) |  |
| CCOc1ccc(NC(C)=O)cc1N | 16.1 µM (active) |  |
| Cc1cc(N)n(-c2ccccc2)n1 | 39.9 µM (active) |  |
| Nc1nc(Cl)nc2c1ncn2[C@H]1C[C@H](O)[C@@H](CO)O1 | 28.1 µM (active) |  |
| S=c1[nH][nH]c(=S)s1 | inactive |  |
| CC/C=C\CCO | inactive |  |
